Compound activity from PubChem BioAssay.
This is a sample that favours compounds with a hit; in the whole collection about 3.5% have one here.
mHTT CaM bind – disrupts binding of mutant huntingtin to calmodulin. P42858. AlphaScreen His-mHTT/GST-CaM binding, luminescence. inhibition, % at 15 µM. hit rate 3.6% among 190,000. AID 1671202
Target sequence (P42858 whole entry, looked up, change not shown): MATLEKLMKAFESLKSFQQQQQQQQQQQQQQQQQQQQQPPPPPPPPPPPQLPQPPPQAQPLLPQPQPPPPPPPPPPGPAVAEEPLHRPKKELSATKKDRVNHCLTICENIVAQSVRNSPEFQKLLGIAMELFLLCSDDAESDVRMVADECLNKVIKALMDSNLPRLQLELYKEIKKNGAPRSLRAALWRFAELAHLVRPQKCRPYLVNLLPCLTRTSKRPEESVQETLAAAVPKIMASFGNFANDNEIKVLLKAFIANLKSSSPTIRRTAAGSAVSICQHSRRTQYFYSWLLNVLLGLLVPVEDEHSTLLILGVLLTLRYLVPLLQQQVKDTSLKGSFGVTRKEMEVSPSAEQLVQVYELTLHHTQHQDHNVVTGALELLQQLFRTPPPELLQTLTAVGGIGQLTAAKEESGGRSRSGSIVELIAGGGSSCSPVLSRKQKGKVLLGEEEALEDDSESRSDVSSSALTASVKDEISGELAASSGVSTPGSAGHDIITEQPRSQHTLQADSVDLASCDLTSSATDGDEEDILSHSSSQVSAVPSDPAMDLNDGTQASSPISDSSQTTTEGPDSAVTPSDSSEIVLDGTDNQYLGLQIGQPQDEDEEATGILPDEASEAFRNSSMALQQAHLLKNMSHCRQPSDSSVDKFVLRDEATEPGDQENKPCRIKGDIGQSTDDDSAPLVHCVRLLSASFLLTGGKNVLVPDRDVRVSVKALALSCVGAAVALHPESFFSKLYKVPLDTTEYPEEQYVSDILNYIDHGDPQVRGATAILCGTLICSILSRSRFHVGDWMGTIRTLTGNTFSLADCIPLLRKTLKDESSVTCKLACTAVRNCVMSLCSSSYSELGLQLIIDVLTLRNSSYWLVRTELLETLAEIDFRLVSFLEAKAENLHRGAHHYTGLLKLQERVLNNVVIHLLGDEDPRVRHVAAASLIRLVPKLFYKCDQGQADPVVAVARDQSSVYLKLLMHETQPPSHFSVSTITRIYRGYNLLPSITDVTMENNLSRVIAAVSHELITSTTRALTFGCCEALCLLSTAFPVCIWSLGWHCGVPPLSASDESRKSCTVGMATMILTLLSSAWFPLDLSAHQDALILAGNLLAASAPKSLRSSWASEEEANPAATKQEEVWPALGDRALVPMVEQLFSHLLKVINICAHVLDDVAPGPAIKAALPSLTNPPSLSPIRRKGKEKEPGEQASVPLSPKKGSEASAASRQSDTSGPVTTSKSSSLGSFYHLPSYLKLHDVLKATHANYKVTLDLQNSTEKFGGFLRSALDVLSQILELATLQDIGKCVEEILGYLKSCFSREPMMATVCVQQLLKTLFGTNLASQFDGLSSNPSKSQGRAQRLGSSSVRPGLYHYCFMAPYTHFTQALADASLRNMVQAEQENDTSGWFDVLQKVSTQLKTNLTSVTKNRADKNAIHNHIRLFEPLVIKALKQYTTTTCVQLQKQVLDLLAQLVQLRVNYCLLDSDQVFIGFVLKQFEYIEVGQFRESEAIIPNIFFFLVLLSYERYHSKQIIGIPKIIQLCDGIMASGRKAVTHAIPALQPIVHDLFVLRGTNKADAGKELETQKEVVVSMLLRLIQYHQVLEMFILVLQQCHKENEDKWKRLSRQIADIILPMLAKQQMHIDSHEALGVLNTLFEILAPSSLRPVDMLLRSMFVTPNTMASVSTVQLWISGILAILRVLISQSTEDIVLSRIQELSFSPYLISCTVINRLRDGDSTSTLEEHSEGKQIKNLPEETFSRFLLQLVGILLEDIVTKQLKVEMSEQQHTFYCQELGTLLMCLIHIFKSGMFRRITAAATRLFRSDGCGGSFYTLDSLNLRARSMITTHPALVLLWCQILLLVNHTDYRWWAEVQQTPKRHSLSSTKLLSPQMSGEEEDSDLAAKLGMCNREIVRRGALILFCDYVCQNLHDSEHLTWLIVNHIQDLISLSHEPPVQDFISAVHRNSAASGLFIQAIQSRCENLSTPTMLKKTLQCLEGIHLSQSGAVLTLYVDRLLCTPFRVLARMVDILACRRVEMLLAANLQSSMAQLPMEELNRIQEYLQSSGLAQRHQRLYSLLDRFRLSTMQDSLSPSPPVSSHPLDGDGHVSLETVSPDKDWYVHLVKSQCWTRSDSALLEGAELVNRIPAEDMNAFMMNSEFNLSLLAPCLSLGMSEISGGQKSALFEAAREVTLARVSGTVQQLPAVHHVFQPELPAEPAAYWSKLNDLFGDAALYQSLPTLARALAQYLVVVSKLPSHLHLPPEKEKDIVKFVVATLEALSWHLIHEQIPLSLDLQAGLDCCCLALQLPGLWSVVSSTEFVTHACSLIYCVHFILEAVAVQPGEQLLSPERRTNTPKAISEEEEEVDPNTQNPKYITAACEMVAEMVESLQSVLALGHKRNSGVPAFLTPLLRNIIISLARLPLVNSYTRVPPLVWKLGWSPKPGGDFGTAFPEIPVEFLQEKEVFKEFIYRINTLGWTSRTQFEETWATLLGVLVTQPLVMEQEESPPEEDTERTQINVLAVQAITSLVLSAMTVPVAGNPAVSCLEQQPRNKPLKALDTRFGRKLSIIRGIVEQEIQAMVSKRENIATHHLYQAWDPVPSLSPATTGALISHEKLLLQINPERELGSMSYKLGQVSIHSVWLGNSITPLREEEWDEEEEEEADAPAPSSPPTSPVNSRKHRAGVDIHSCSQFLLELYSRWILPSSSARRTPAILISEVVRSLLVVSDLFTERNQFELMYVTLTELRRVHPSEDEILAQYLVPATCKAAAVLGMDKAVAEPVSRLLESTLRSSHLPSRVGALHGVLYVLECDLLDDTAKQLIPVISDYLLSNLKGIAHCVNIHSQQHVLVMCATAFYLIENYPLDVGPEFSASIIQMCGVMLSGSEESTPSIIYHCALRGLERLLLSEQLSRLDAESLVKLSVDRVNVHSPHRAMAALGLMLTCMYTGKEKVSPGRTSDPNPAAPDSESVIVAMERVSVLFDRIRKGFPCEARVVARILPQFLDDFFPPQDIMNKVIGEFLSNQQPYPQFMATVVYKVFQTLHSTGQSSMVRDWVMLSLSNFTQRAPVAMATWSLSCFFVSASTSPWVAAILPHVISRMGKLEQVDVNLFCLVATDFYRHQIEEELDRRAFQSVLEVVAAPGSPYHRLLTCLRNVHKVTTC
Pf apPOL inh – Pf-apPOL DNA polymerase inhibition. AID 1794808. Recombinant Pf-apPOL, molecular beacon fluorescence, 1.5 h. hit rate 0.25% among 210,000. inhibition, % at 10 µM
Numbers stand for hits. Rule as the data show it: active = inhibition above about 50%; inactive = the rest.

Screening O=C(NCc1ccc(F)cc1)N1CCC2(CC1)Nc1cc(F)ccc1-n1cccc12 returned mHTT CaM bind 59 and Pf apPOL inh inactive.
CCN(CCCNC(=O)C1CCCN(S(=O)(=O)N2CCCC2)C1)c1cccc(C)c1 (configuration not stated) was read as mHTT CaM bind inactive and Pf apPOL inh inactive.
For CCOc1ccccc1NC(=O)c1cc(S(=O)(=O)NCCc2ccc(Cl)cc2)ccc1F the results were mHTT CaM bind 56 and Pf apPOL inh inactive.
Screening CCOC(=O)Cc1ccc(NC(=O)N2CCc3cn(C)c4cccc(c34)C2)cc1 returned mHTT CaM bind inactive and Pf apPOL inh inactive.
For Cc1nc2c(C(=O)NC3CCCCC3)cnn2c(C)c1Cc1cccc(Cl)c1 the results were mHTT CaM bind 61 and Pf apPOL inh inactive.
`CCN(CC)c1ccc(C=Nc2ccc([N+](=O)[O-])cc2C)cc1` gave mHTT CaM bind inactive and Pf apPOL inh inactive.
O=C(Nc1nnc(C2CC(=O)N(c3ccccc3)C2)o1)c1ccccc1F (configuration not stated) was read as mHTT CaM bind inactive and Pf apPOL inh inactive.
CC(C)CC(=O)NC(c1cccs1)c1ccc2cccnc2c1O (configuration not stated) was read as mHTT CaM bind 100.0 and Pf apPOL inh inactive.
Screening O=C(C1CCCCC1)N1CCCC2(CC(c3ccc(Cl)cc3)=CO2)C1 (configuration not stated) returned mHTT CaM bind inactive and Pf apPOL inh inactive.
For CC(C)C[C@@H](CSc1ccc(Br)cc1)N1CCN(CCc2ccccc2)CCC1=O the results were mHTT CaM bind inactive and Pf apPOL inh inactive.
`Cc1ccc(NC(=O)O[C@@H]2C[C@H]3C[C@@H]2[C@H]2CCCCN2[C@H]3Cc2ccccc2)cc1` gave mHTT CaM bind inactive and Pf apPOL inh inactive.
CC(C)c1ccc(S(=O)(=O)N=C2C=C(Br)C(=O)c3ccccc32)cc1 was read as mHTT CaM bind inactive and Pf apPOL inh inactive.
Screening Cn1ccc2c(-c3cccc4ccccc34)cc3c(c21)C1CCC3O1 (configuration not stated) returned mHTT CaM bind inactive and Pf apPOL inh inactive.
`O=C(c1ccncc1)N1CCN(Cc2cccc([N+](=O)[O-])c2)CC1` gave mHTT CaM bind inactive and Pf apPOL inh inactive.
`Nc1ccc2nc(-c3cc(Cl)c(N)c(Cl)c3)[nH]c2c1` gave mHTT CaM bind 54 and Pf apPOL inh inactive.
`Cc1cc(C(=O)N2CCCC(C(=O)NCc3ccc(F)cc3)C2)no1` (configuration not stated) gave mHTT CaM bind inactive and Pf apPOL inh inactive.
`O=C1C=CC(=Nc2ccc(Br)cc2)C=C1` gave mHTT CaM bind 87.0 and Pf apPOL inh inactive.
`CCOc1ccccc1C1C(C#N)=C(N)Oc2cc(N(C)C)ccc21` (configuration not stated) gave mHTT CaM bind 61.0 and Pf apPOL inh inactive.
CC(O)(CNS(=O)(=O)c1ccc(Br)s1)c1ccccc1 (configuration not stated) was read as mHTT CaM bind inactive and Pf apPOL inh inactive.
COc1ccc(CCNc2oc(COc3ccc(OC)cc3)nc2C#N)cc1 was read as mHTT CaM bind inactive and Pf apPOL inh inactive.
Screening COc1ccc(CNCCC(c2ccccc2)C2CCOC(C)(C)C2)cc1OC (configuration not stated) returned mHTT CaM bind inactive and Pf apPOL inh inactive.
Screening O=C(Nc1cc(Cl)cc(Cl)c1)c1cc(S(=O)(=O)NCc2ccco2)ccc1F returned mHTT CaM bind inactive and Pf apPOL inh inactive.
For COc1ccccc1-c1cc(-c2cc(Cl)ccc2O)n[nH]1 the results were mHTT CaM bind inactive and Pf apPOL inh inactive.
`COc1ccc(C(CC(=O)N2CCOCC2)c2c(OC)cc(OC)c3c(-c4ccccc4)cc(=O)oc23)cc1` (configuration not stated) gave mHTT CaM bind inactive and Pf apPOL inh inactive.
`COc1ccc2c(=O)c3c(oc2c1)C(=O)N(CCN(C)C)C3c1ccc(C(C)C)cc1` (configuration not stated) gave mHTT CaM bind inactive and Pf apPOL inh inactive.
`O=C(CSc1nnc(-c2ccco2)o1)Nc1cccc([N+](=O)[O-])c1` gave mHTT CaM bind inactive and Pf apPOL inh inactive.
Cc1ccccc1CNC(=O)c1ccc2c(c1)N(C)C(=O)C1CCCCN21 (configuration not stated) was read as mHTT CaM bind inactive and Pf apPOL inh inactive.
Screening COc1ccc(Br)cc1C1=N/C(=C/c2ccccc2[N+](=O)[O-])C(=O)O1 returned mHTT CaM bind inactive and Pf apPOL inh inactive.
`CCCCSc1nnc2c(n1)OC(c1ccncc1)Nc1ccccc1-2` (configuration not stated) gave mHTT CaM bind inactive and Pf apPOL inh inactive.
Screening O=C(c1ccc2c(c1)OCO2)N1CCC(CCOCc2ccccc2F)CC1 returned mHTT CaM bind inactive and Pf apPOL inh inactive.
`CCOc1cc(/C=C2\NC(=O)NC2=O)cc(Cl)c1OCc1ccccc1F` gave mHTT CaM bind 68.0 and Pf apPOL inh inactive.
COc1ccc(C(NC(C)=O)c2cc(Cl)c3cccnc3c2O)cc1 (configuration not stated) was read as mHTT CaM bind 100 and Pf apPOL inh inactive.
`Cc1ccccc1CN1C(=O)/C(=C/C(=O)NC(C)c2ccccc2)Sc2ccccc21` (configuration not stated) gave mHTT CaM bind inactive and Pf apPOL inh inactive.
Cc1ccc(N2CCn3c(SCC(=O)NCc4ccco4)nnc32)cc1 was read as mHTT CaM bind inactive and Pf apPOL inh inactive.
C=CCNC(=O)c1cnn2c(C(F)(F)F)cc(-c3ccccc3)nc12 was read as mHTT CaM bind 51 and Pf apPOL inh inactive.
`COc1ccccc1CNC(=O)c1cnn2c(C)c(Cc3cccc(Br)c3)c(C)nc12` gave mHTT CaM bind inactive and Pf apPOL inh inactive.
`Cc1cc(C2CCCN2C(=O)c2cc(C(C)C)on2)on1` (configuration not stated) gave mHTT CaM bind inactive and Pf apPOL inh inactive.
Screening O=C(C1CCCCC1)N1CCN(c2nc(CN3CCCCCC3)cs2)CC1 returned mHTT CaM bind 96 and Pf apPOL inh inactive.
N#CC1=C(N)SC(N)=C(C#N)C1c1ccc(O)cc1 was read as mHTT CaM bind inactive and Pf apPOL inh inactive.
For O=C(c1ccccc1Cl)N1CCCN(C2CCN(Cc3ccc(F)cc3)C2=O)CC1 (configuration not stated) the results were mHTT CaM bind 57.5 and Pf apPOL inh inactive.
Screening CCOC(=O)CN1C(=O)C(=Cc2ccc(OC)cc2)N=C1c1ccccc1 returned Pf apPOL inh inactive.
Screening O=C(O)CCNCc1ccccc1 returned mHTT CaM bind inactive and Pf apPOL inh inactive.
Screening Cc1ccc(C(C(=O)Nc2ccc(C(C)C)cc2)N(Cc2ccco2)C(=O)c2cnccn2)cc1 (configuration not stated) returned mHTT CaM bind 69 and Pf apPOL inh inactive.
Screening Cc1ccc(C)c(CN2C(=O)C3(OCCCO3)c3ccccc32)c1 returned mHTT CaM bind inactive and Pf apPOL inh inactive.
For CCCNc1cc(N2CCC(CCC(=O)Nc3ccc4c(c3)OCO4)CC2)ncn1 the results were mHTT CaM bind 60 and Pf apPOL inh inactive.
O=C(Nc1nnc(C2CC(=O)N(c3ccccc3)C2)o1)c1ccccc1 (configuration not stated) was read as mHTT CaM bind inactive and Pf apPOL inh inactive.
Screening COc1cccc2c(SCC(=O)NCCc3ccccc3)nccc12 returned mHTT CaM bind inactive and Pf apPOL inh inactive.
Screening CS(=O)(=O)N(CC(=O)Nc1ccc2c(c1)OCO2)c1cc(C(F)(F)F)ccc1Cl returned mHTT CaM bind inactive and Pf apPOL inh inactive.
